Screening data (PubChem BioAssay)
The list is not random: actives were taken first. Their share in the collection is about 5.3%.
HPGD block – HPGD (human) dehydrogenase inhibition. P15428. purified HPGD, NADH fluorescence kinetic, PGE2 substrate. Potency, µM, inactives show at the top dose activity change, negative = inhibition, actives largely listed as inhibitors. 150,000 tested, 4.3% active; active = well fitted inhibition curve with a large enough effect, not every such curve was filed as active; inconclusive = small, poorly fitted or top-dose-only effect, or another doubt; inactive = no such curve, though single readings can be large or run the other way; also: potency is read from the fitted curve at half-maximal effect
Target sequence (P15428 whole entry, looked up): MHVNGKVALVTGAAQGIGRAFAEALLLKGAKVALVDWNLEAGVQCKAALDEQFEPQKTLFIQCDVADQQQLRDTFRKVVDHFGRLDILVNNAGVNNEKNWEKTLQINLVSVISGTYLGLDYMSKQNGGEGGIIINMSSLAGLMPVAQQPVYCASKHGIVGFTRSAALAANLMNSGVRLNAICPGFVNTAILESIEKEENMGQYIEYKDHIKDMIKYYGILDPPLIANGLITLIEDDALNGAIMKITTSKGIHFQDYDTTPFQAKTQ
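20 nM HPGD preincubated 15 min at room temperature with compound in 50 mM Tris-HCl pH 8, 0.01% Tween 20. Started with 1 mM NAD+ and 30 uM prostaglandin E2; NADH fluorescence (360/450 nm) read 5 times over 30-s intervals, last minus first.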
IMPase inh – cell-permeable inhibitors of inositol monophosphatase (IMPase); P97697; CHO-M1 cells, IP1 accumulation, HTRF TR-FRET ratio; inhibition (IP1 accumulation), % at 46.1 µM; 120,000 tested, under 10 active; AID 901; active = well fitted curve in the direction sought with a large enough effect in the signal ratio, not every such curve was filed as active; inconclusive = small, poorly fitted or top-dose-only effect, or a change in a side signal; inactive = no such curve, though single readings can be large or run the other way; the % refers to the signal ratio;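 also: cells stimulated with carbachol in lithium chloride buffer; plate controls were DMSO basal wells for no effect and reference inhibitor wells for full effect; higher means more IMPase inhibition seen as more IP1 and lower FRET ratio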
Target sequence (P97697 whole entry, looked up): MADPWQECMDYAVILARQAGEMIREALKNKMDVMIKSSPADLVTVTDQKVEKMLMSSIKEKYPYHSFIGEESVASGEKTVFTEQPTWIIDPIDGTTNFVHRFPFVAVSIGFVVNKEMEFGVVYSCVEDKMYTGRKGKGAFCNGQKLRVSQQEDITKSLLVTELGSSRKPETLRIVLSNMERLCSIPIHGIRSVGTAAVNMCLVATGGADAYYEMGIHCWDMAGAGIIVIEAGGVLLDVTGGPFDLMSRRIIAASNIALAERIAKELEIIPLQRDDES
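Carbachol-driven Gq signalling in CHO-M1 cells (2000/well) generates IP1. Compounds that block IMPase raise IP1 and so reduce the FRET signal from Eu-anti-IP1 and d2-IP1 after a 10 min room-temperature lysis.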
12-hLO inh – 12-hLO (ALOX12) enzyme inhibition; 150,000 tested, 0.12% active; AID 1452; purified 12-hLO, xylenol orange hydroperoxide absorbance; Potency, µM (titrated, usually from 57.1 µM), for the others: at the highest dose activity change, negative = inhibition, actives largely listed as inhibitors; also: potency is read from the fitted curve at half-maximal effect; nearly all actives have a fitted effect of over 55% in size
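Xylenol orange chromogenic assay: hydroperoxide from 12hLO oxidises Fe(II), giving red-shifted Fe(III)-XO absorbance. Conditions: 150 nM enzyme, 40 uM arachidonic acid, 25 mM Hepes pH 7.0, 0.01% Triton X-100, 30 min, room temperature.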
15-hLO-2 inh – blocks human 15-lipoxygenase 2 activity; purified 15hLO-2, xylenol orange hydroperoxide absorbance; Potency, µM (series often up to 57.1 µM), inactives show at the highest dose activity change, negative = inhibition, most hits filed as inhibitors; 110,000 tested, 0.56% active; AID 881; also: potency is read from the fitted curve at half-maximal effect; nearly all actives have a fitted effect of over 60% in size
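Screening format was qHTS against 50 nM purified 15hLO-2 in Hepes pH 7.5 with detergent. Activity follows hydroperoxide formation from 45 uM arachidonic acid, measured as 573:405 nm absorbance ratio of the ferric-xylenol orange complex.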
IMPase Li inh – IMPase inhibition in cells with lithium potentiation; 210,000 tested, 0.35% active; CHO-M1 cells, IP1 TR-FRET (IP-One), carbachol + lithium; AID 1457; Potency, µM (titrated, usually from 59.4 µM), for inactives: at the top dose activity, negative = IMPase inhibition, most hits filed as inhibitors;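 also: IP1 builds up when IMPase is blocked and the TR-FRET signal falls; potency is read from the fitted curve at half-maximal effect; plate controls were basal vehicle for no effect and high inhibitor control for full effect; nearly all actives have a fitted effect of over 50% in size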
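IP1 accumulation measured by competitive TR-FRET in lysed CHO-M1 cells after 30 min compound exposure at 37C, with a small lithium addition to potentiate weak responses. Hill-equation AC50 from ratio and donor-channel data.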
PNC assembly inh – blocks assembly of the perinucleolar compartment | 140,000 tested, 3.1% active | PC3M PTB-GFP, PNC prevalence imaging, 16 h; hits give low values | activity change (PNC), negative = inhibition, % at 10 µM;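 active = readout at or below -70, meaning at least 70% loss of cells showing the perinucleolar compartment, a nuclear body marking cancer cells; inconclusive = readout between -30 and a set limit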;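 also: plate controls were DMSO wells for no effect and camptothecin positive control wells for full effect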
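PC3M cells stably expressing PTB-GFP, 750–1000 cells/well, treated 16 h at 37 °C with compound (23 nl of library stock), in duplicate. After paraformaldehyde fixation and Hoechst stain, imaged at 20x; PNC prevalence scored by image analysis.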
* hit, by the source's call; ? = inconclusive; . = no result given; [ ] = remark or other dose. Unless noted, calls follow the shape of the dose curve; as a rule, active = well fitted curve in the direction sought with a large enough effect; inconclusive = small, poorly fitted or top-dose-only effect, or another doubt; inactive = no such curve, though single readings can be large; an effect the other way counts as inactive or inconclusive. Unless noted, % is scaled to controls: 0 for no effect and ±100 for the full control effect.

SMILES | HPGD block | IMPase inh | 12-hLO inh | 15-hLO-2 inh | IMPase Li inh | PNC assembly inh
CCOc1ccc(S(=O)(=O)Nc2nc3ccc(OC)cc3s2)cc1 | -23% | -1 | -7% | -4% | -8%[38.3 µM] | 2
c1ccc(Cn2nnc3c(N4CCCCCC4)ncnc32)cc1 | 32µM* | 6 | -9% | 0% | 57%[38.3 µM] | -8
COc1ccc(C2C(C(C)=O)=C(Nc3ccccc3)CC(C)(O)C2C(C)=O)cc1OC (stereo not drawn) | -17% | 5 | 2% | . | 16% | -119*
COc1ccc(NC(=O)N2CCCC3(CCN(C(C)=O)CC3)C2)cc1 | -10% | . | -3% | 9% | 1% | .
Cc1ccc(-n2ncc3c2ncn2c(-c4ccncc4)nnc32)cc1 | -4% | 2 | 4% | -2% | -4%[38.3 µM] | -91*
O=C1C2CC=C(Cl)CC2C(=O)N1CCCCCCN1C(=O)C2CC=C(Cl)CC2C1=O (stereo not drawn) | 16µM* | 1 | -25% | -12% | 36%[38.3 µM] | ?
Cc1ccc(/C(N)=N/OC(=O)c2cccs2)cc1 | -9% | . | 0% | . | 6% | -1
COc1cccc(CN2CCNC(=O)C2CC(=O)O)c1OC (stereo not drawn) | -4% | -15 | 2% | . | 1% | ?
O=C(O)CCc1nc(-c2ccccc2-n2cccc2)no1 | ? | . | -4%[11.4 µM] | -2%[11.4 µM] | 4% | .
CC[n+]1c(/C=C2\C=C(C)CC(C)(C)C2)sc2ccccc21 | -24% | 13 | -25% | 25µM* | 22%[38.3 µM] | 4
O=C(CSc1ccc2c(c1)OCCO2)NC(=O)NC1CCCC1 | -12% | 7 | 5% | -4% | 7%[38.3 µM] | -117*
O=C(CSc1nnc(COc2ccccc2F)n1-c1ccccc1)NCc1ccco1 | 20µM* | 7 | 1% | -11% | 31%[38.3 µM] | ?
COc1ccccc1NS(=O)(=O)c1cc(NC(=S)NCCN2CCOCC2)ccc1N1CCOCC1 | 18µM* | . | -3% | . | 2% | 10
CC(C)(C)c1cc(/C=C(\C#N)C(N)=S)cc(C(C)(C)C)c1O | ? | 11 | -24% | 13µM* | 22% | .
Cc1cccc(Oc2cc([N+](=O)[O-])cc3c2C(=O)Nc2ccccc2O3)c1 | -11% | . | -7% | . | 2% | -83*
COc1ccc(-n2c(SCC(=O)NCc3ccco3)nc3c([nH]c4ccccc43)c2=O)cc1 | -16% | 5 | 4% | -8% | 19%[38.3 µM] | -108*
COC(=O)N[C@H](CC(C)=O)c1cccc(C(F)(F)F)c1 | -3% | . | -2% | . | 2% | 33
O=Cc1cn(-c2ccccc2)nc1-c1ccc2c(c1)OCCO2 | -13% | -7 | -5% | . | -9% | ?
COc1ccc(NC(=O)Cn2c(CCC(=O)O)ccc2-c2ccc(C)cc2)cc1 | . | . | . | . | 15% | .
CNCc1ccccc1Sc1ccc(OC)c(OC)c1 | 4% | -4 | 1% | 17% | 6%[38.3 µM] | -24
Cc1ccccc1C(=O)Nc1nc(=S)ss1 | 14µM* | -2 | -3% | -24% | 4%[38.3 µM] | ?
Cc1cccc(N=Cc2c(O)cc(C)oc2=O)c1 | . | . | . | . | 1% | .
N#CCCS(=O)(=O)c1nnnn1-c1ccccc1 | ? | 2 | -2% | ? | 4%[38.3 µM] | ?
Cc1ccc(C)c(S(=O)(=O)N/N=C/c2cccnc2)c1 | -10% | . | 3% | . | -2% | -11
C/C(=N\NC(=S)Nc1cc(S(=O)(=O)N2CCOCC2)ccc1Cl)c1ccccc1F | -13% | . | -7% | . | 15% | ?
SMILES | HPGD block | IMPase inh | 12-hLO inh | 15-hLO-2 inh | IMPase Li inh | PNC assembly inh
CCOC(=O)N1CCN(S(=O)(=O)c2ccc(Br)s2)CC1 | -1% | -3 | -5% | 2%[2.29 µM] | -2%[38.3 µM] | -90*
CN1CCN(c2ncc3nc(-c4cn(C)c5ccccc45)c(=O)n(CCC#N)c3n2)CC1 | . | . | . | -8% | -1% | .
CC(C)C(c1nnnn1Cc1ccc2c(c1)OCO2)N1CCN(c2ccccc2)CC1 (stereo not drawn) | -9% | 4 | -5% | -9% | 19%[38.3 µM] | 9
COn1c2c(c3c4nonc4ccc31)CCCC2 | ? | -1 | -13% | -14% | 8%[38.3 µM] | 24
O=C(CCS(=O)(=O)c1ccc(Cl)cc1)NCCc1c[nH]c2ccccc12 | . | . | . | . | -4% | .
Cn1c(=O)c2c(c3ccccc31)OC(C)(C)CC2 | ? | . | 1% | . | 15% | -4
CN(C)c1ccc(C=Nc2ccccc2C(N)=O)cc1 | ? | 4 | -7% | -10% | 1%[38.3 µM] | -9
CN(C)/C=C/C(=O)c1cccc(Cl)c1 | 25µM* | 9 | -15% | -1% | -7% | -1
Cc1cc(N2CCN(C(=O)OC(C)(C)C)CC2)n2ncnc2n1 | . | 7 | -10% | -5% | . | -88*
O=C(c1ccc(S(=O)(=O)c2ccc(F)cc2)c([N+](=O)[O-])c1)N1CCCCCC1 | -14% | 7 | -3% | . | 15% | -119*
CN1CCN(c2ncc3nc(-c4cccc(C#N)c4)c(=O)n(C)c3n2)CC1 | . | . | . | -7% | 8% | .
COC(=O)C1=C(C(=O)OC)[C@@H]2N(C)c3ccccc3[C@@]23C[C@@H](C(=O)OC)N(S(=O)(=O)c2ccc(C(F)(F)F)cc2)C3=N1 | -2% | . | 0%[11.4 µM] | . | 3% | .
O=C(O)CCn1c(=O)c2ccccc2c2ccccc2c1=O | -9% | 3 | -3% | -7% | 21%[38.3 µM] | 17
O=C(Nc1ccon1)c1cc2c(s1)CCCCCC2 | -21% | 3 | -1% | 0% | 20%[38.3 µM] | 15
Cc1cc(SCCC(=O)O)nc2c(C)cccc12 | ? | ? | 9% | 7% | 10µM* | -26
COc1ccc(-c2nc(C#N)c(NCCc3ccccc3)o2)cc1 | ? | 12 | -8% | . | 12% | -100*
CCOc1cccc(C(=O)NC2CCCCC2)c1 | 28µM* | ? | -4% | -5% | -3%[38.3 µM] | ?
O=C(COc1ccc2ccccc2c1)NC1CC1 | 32µM* | -6 | -4% | -3% | 20%[38.3 µM] | 59
N#CC1=C(N)NC(SCc2ccc(F)cc2)=C(C#N)C12CCCCC2 | -10% | 10 | -17% | -18% | 11%[38.3 µM] | -2
Cc1ccc(NC(=O)C(C)c2ccc([N+](=O)[O-])cc2)cc1Cl (stereo not drawn) | -6% | 9 | -10% | . | 7% | 36
CN1/C(=C\C(=S)NC(=O)c2cccc(Br)c2)C(C)(C)c2ccccc21 | . | -6 | 14µM* | . | . | -18
Cc1cccc(-c2noc(-c3ccc(Cl)cc3[N+](=O)[O-])n2)c1 | 14µM* | . | 0% | . | 19% | -7
COc1ccc(-c2noc(-c3ccccc3Cl)n2)cc1OC | -29% | 2 | 5% | 2% | 8.9µM* | ?
Cc1ccc(NC(=O)CN(C)C(=O)c2n[nH]c(=O)c3ccccc23)cc1 | . | . | . | . | 8% | .
CCCC(=O)NCCc1cc2ccc(OC)cc2[nH]c1=O | -21% | -13 | -1% | 4% | 8%[38.3 µM] | -7
S=c1[nH]nc(-c2ccncc2)n1/N=C/C(Cl)=C\c1ccccc1 | . | . | . | . | 23% | .
